# Sampled rows, rich in hits. Any-hit rate of the full collection: about 3%.
# MITF TRPM1 inh: reduces MITF-dependent TRPM1 promoter luciferase signal; SK-MEL-5 TRPM1 promoter luciferase, 24 h; inhibition, % at 12.5 µM; 0.83% of 330,000 active; AID 488899;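 active means mean inhibition across replicates of 60% or more, whatever share of single replicates reaches that level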
# ABHD5-PLIN5 inh: blocks binding of human ABHD5 to perilipin-5 | Q00G26+Q8WTS1 | Split G. princeps luciferase complementation, luminescence, 4 h | 0.78% of 360,000 active | inhibition, % at 4 µM;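 active means inhibition above the mean inhibition across every tested compound plus 3 SD, cut at about 22% in these data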;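 further: 0% = DMSO only wells and the 100% control is not disclosed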
# Target sequence (Q00G26 whole entry, looked up): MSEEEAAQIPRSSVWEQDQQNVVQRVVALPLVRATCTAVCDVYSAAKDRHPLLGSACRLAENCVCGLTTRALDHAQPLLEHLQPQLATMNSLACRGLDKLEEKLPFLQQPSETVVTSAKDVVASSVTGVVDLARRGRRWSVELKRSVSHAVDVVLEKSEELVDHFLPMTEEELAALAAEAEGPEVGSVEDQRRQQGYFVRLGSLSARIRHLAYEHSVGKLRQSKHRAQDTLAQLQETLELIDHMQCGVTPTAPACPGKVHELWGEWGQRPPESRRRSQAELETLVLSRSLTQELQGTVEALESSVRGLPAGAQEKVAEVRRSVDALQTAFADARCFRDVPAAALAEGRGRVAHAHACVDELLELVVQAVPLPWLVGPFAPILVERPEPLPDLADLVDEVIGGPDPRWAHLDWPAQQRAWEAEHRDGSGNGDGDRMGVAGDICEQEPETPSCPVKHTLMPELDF
# Target sequence (Q8WTS1 whole entry, looked up): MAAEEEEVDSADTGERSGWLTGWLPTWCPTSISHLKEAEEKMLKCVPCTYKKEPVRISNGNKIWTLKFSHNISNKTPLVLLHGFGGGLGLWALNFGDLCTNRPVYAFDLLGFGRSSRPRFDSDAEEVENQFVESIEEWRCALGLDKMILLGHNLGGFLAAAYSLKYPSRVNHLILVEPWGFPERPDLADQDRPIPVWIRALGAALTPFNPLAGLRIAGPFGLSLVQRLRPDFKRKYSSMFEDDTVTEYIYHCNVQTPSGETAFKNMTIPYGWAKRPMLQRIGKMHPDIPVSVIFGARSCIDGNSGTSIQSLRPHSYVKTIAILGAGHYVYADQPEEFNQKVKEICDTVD
# HIF-2a block: blocks HIF-2a reporter activity; 786-0 RCC cells HIF-2a reporter, luciferase luminescence, overnight; 0.72% of 360,000 active; inhibition, % at 18.8 µM; AID 624352;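 active means inhibition of the luminescence signal of 40% or more relative to plate controls, in a single-dose primary screen at 18.75 µM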
# Peg3 prom inh: Peg3 promoter activity inhibition | 1.7% of 360,000 active | HeLa PEG-Prom luciferase reporter, luminescence, overnight | inhibition, % at 20 µM;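 active means inhibition of at least 50% at 20 µM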
# CF NFkB inh: cystic fibrosis NF-kB activation inhibition; KKLEB NF-kB-GFP reporter, PAF-induced, GFP fluorescence overnight; inhibition, % at 5 µM; 0.86% of 360,000 active; AID 588850;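 active means at least 50% inhibition at 5 µM, scaled per plate between neutral and stimulator controls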;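 further: PAF is a Pseudomonas aeruginosa culture filtrate used as stimulus; plate controls were PAF-stimulated DMSO wells for no effect and unstimulated DMSO wells for full effect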
# KKLEB tox: CF airway cell cytotoxicity counter-screen; activity change (cytotoxicity), % at 5 µM; KKLEB CF airway cells viability, ATPlite luminescence, overnight; active compounds read low; cells stimulated with P. aeruginosa culture filtrate; 0.36% of 360,000 active;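 active means corrected activity change at or below -50% at 5 µM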
# Starred values were filed as active, the others as inactive; . = not tested or not shown.
SMILES,MITF TRPM1 inh,ABHD5-PLIN5 inh,HIF-2a block,Peg3 prom inh,CF NFkB inh,KKLEB tox
OC(CNCCc1ccc(Cl)cc1)COc1cc(Cl)ccc1Cl (stereo unspecified),4,-4,3,104*,5,-12
CC[C@H](C)Cc1cn([C@@H](CCCN=C(NC(=O)OC(C)(C)C)NC(=O)OC(C)(C)C)C(=O)NCCCCCCCCCCC(=O)N2CCN(C(=O)OC(C)(C)C)CC2)nn1,16,15,1,54*,11,-2
O=C(CSc1nnc(CNc2ccc(F)cc2)n1Cc1ccco1)NC1CC1,-1,22*,-10,-2,9,5
CCOC(=O)C1=C(c2ccccc2)NC(N)=NC1c1ccc(OCc2ccc(Cl)cc2)c(OC)c1 (stereo unspecified),35,10,4,110*,3,3
O=C(CN1C(=O)c2ccccc2S1(=O)=O)c1ccccc1F,26,0,7,5,5,13
O=c1c(-c2ccccc2)cocc1-c1ccccc1,.,6,-194,-242,34,-18
O=C(O)c1ccc(-c2nc(-c3ccccc3)c(-c3cccs3)[nH]2)cc1,3,-2,19,16,8,-1
COc1cc(/C=N/Nc2nc(Nc3ccccc3)nc(-n3nc(C)cc3C)n2)cc(OC)c1OC,0,-8,-82,32,72*,0
CCOC(=O)c1cc2c(N)c(C(=O)c3cc(C#N)c(SC)nc3C)sc2nc1C,9,-2,-4,28,48,-64*
CCOC(=O)c1cc([N+](=O)[O-])c([N+](=O)[O-])cc1NC(C)=O,88*,12,23,109*,60*,-21
CCOc1ccc(/C=C/C(=O)c2ccc(-c3ccccc3)cc2)cc1,-2,5,2,28,-9,6
Cc1cccc(CN2CCC(C(=O)Nc3cccc(-c4cccc(F)c4)c3)CC2)n1,26,8,14,29,0,-13
O=C1Nc2cc(C(=O)NCCCN3CCCC3)ccc2S/C1=C\c1ccccc1,96*,13,-4,91*,6,-11
Cc1ccc(-c2csc3nc(SCC(N)=O)n(Cc4ccccc4)c(=O)c23)cc1,-1,-1,7,53*,-8,-6
COc1ccc2nc(C)cc(Nc3ccc(N4CCN(C)CC4)cc3)c2c1,97*,5,-47,111*,-58,-8
CCOc1ccc(C(=O)C(CN2CCOCC2)c2ccccc2)cc1 (stereo unspecified),50,7,31,82*,26,-47
CN1C[C@@H]2[C@@H]3C(=O)N(C)C(=O)[C@@H]3[C@](Cc3ccccc3)(C1=O)N2C(=O)c1ccc(Cl)cc1,8,4,17,-2,1,8
Cn1c(=O)cc(SCC(=O)Nc2cccnc2)c2ccccc21,-22,-2,-45,-25,-6,-4
Cc1ccc(-n2cc(CNCCc3ncc(C)[nH]3)c(-c3ccc(F)cc3)n2)cc1,-4,6,-54,57*,6,-10
Cc1ccc(NS(=O)(=O)c2cc(-c3n[nH]c(=O)c4ccccc34)ccc2C)cc1,6,4,26,62*,18,-21
c1ccc2c(C[C@@H]3CNCCN3CCCCC3CCCCC3)cccc2c1,8,3,10,34,-8,9
C=CCn1c(SCC(=O)Nc2sccc2C(N)=O)nc2sc(CC)cc2c1=O,34,8,-3,57*,-14,-4
CS(=O)(=O)N1CCC(C(=O)Nc2cccc(Br)c2)CC1,7,-8,12,6,2,-2
Cc1ccc(/C=C2\SC(=S)N(CCCC(=O)Nc3nccs3)C2=O)cc1,3,0,48*,-15,3,-4
CN(CC(=O)Nc1ccc(F)c(F)c1F)C(=O)c1cc(-c2ccncc2)nc2ccccc12,14,-8,22,7,-2,-4
SMILES,MITF TRPM1 inh,ABHD5-PLIN5 inh,HIF-2a block,Peg3 prom inh,CF NFkB inh,KKLEB tox
COc1ccc(/C=C2/SC(=S)N(CCCC(=O)Nc3cccc(O)c3)C2=O)cc1,8,11,56*,-53,-17,1
OCCN1CCN(C2Cc3cc(Cl)ccc3Sc3ccc(Cl)cc32)CC1 (stereo unspecified) (tested in a mixture with another compound),-2,23*,13,65*,17,-16
Cc1ccc(C(=O)Nc2nnc(NC(=S)Nc3ccccc3)s2)cc1,-47,-8,-123,-77,65*,-2
Cc1ccccc1Nc1nc(N2CCOCC2)nc(N2CCOCC2)n1,-12,-6,20,-11,9,-15
C/C(=N\NC(=O)c1ccccc1O)c1ccc(NC(=O)Cc2ccccc2)cc1,-8,2,-138,-28,-38,17
CCCNC(=O)C1(C)CCCN(Cc2ccccc2-c2ccccc2)C1 (stereo unspecified),.,6,14,9,7,-4
COc1ccc(C2CC(c3cccs3)=NN2C(=O)CCC(=O)O)cc1 (stereo unspecified),3,-1,-3,1,-2,15
N#CCc1ccc(Oc2ncccn2)cc1,-16,0,7,-12,0,8
O=C(COC(=O)COc1ccccc1)NCc1ccc2c(c1)OCO2,1,-2,5,12,-4,-1
COc1ccc(OC(=O)C(C)N2C(=O)c3ccccc3C2=O)cc1 (stereo unspecified),-7,5,17,5,15,1
Cn1c(N)c(C(=O)CSc2nnc3n2CCCCC3)c(=O)n(C)c1=O,-9,0,13,10,-3,0
COc1ccc(NC(=O)c2cc(-c3ccccc3O)n[nH]2)cc1Cl,-4,3,-64,-41,-6,11
CSc1ccccc1NC(=O)COC(=O)c1cnc(C)cn1,17,0,4,13,5,5
COc1ccc2ccc(O)c(CN3CCN(S(=O)(=O)c4cc([N+](=O)[O-])ccc4C)CC3)c2c1,3,16,10,4,26,-8
O=C1C(C2=NC(C(=O)O)C3C(=O)N(c4ccc(Cl)cc4)C(=O)C23)=C(O)c2ccccc21 (stereo unspecified),-1,-5,1,0,16,-5
OCCCc1nc2ccccc2[nH]1,-10,5,-2,0,-3,-3
CC(C)c1ccc(OCC(O)CNC(C)c2ccccc2)cc1 (stereo unspecified),9,-11,4,43,-5,2
CCCC(=O)O[C@]1(C(=O)COC(C)=O)CC[C@H]2[C@@H]3C[C@H](F)C4=CC(=O)C=C[C@]4(C)[C@@]3(F)[C@@H](O)C[C@@]21C,-21,-6,22,-4,63*,-14
C1CCC(C(CC2CCCCN2)C2CCCCC2)CC1 (stereo unspecified),81*,8,-25,104*,10,-17
CCCN1CCc2c(sc(NC(=O)c3ccc(S(=O)(=O)N4CCCC4)cc3)c2C(N)=O)C1,14,11,21,9,-1,10

# From PubChem BioAssay
